Assay outcomes as filed in PubChem.
AID923: qHTS Assay for Allosteric/Competitive Inhibitors of Caspase-1: Spectroscopic Profiling in AFC Spectral Region; 1.1% of 75,000 active; compound fluorescence, AFC spectral region (405/520 nm); AID 923, 2007; Potency, µM (titrated, usually from 57.5 µM), without a hit: at the highest dose fluorescence increase, most hits filed as activators; further: potency means the concentration at half of the fitted maximal effect; 0% is about no effect
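Compound autofluorescence profiled at 405 nm ex/520 nm em during kinetic caspase 1 run (50 nM enzyme, 5 uM Ac-WEHD-AFC, HEPES pH 7.5, 10 mM DTT). Titration up to 57 uM; baseline from regression intercept, normalized to AFC standard curve.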
A350 autofl: qHTS Assay for Spectroscopic Profiling in A350 Spectral Region; AID 590, 2007; 11% of 59,000 active; max dye-equivalent concentration, M; Compound autofluorescence, 340/450 nm, Alexa 350 dye-equivalents; hits give high values; in the data active means max dye-equivalent concentration above about 10 nM; inconclusive means mostly about 1.1 nM to 9.6 nM
HADH2 inhib: qHTS Assay for Inhibitors of HADH2 (Hydroxyacyl-Coenzyme A Dehydrogenase, Type II) | recombinant HADH2, NADH fluorescence, beta-hydroxybutyryl-CoA | 3.4% of 73,000 active | Potency, µM (doses to about 57.1 µM), for inactives: at the highest dose activity change, negative = inhibition, usual class: inhibitors | 3-hydroxyacyl-CoA dehydrogenase type-2 (Homo sapiens), Q99714; further: potency means the concentration at half of the fitted maximal effect; on the % scale 0 is the no-effect control and ±100 the full control effect; nearly all actives have a fitted effect of over 60% in size
Target sequence (Q99714 whole entry, looked up, one chain of several): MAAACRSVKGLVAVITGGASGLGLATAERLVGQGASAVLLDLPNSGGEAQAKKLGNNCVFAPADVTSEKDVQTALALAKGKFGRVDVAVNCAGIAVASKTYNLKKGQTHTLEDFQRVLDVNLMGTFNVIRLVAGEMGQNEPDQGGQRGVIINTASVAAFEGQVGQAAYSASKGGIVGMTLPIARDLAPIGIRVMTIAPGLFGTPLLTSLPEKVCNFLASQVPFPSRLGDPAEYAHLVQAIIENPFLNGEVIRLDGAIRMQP
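NADH fluorescence (ex 360/em 450 nm) read every 30 s for 4 min; activity taken as last-minus-first time point difference. Enzyme 20 nM, NAD+ 1 mM, beta-hydroxybutyryl-CoA 90 uM, pH 9.0 Tris buffer.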
CRE-bla Fsk: Cell signaling CRE-BLA (Fsk stim); CHO CRE-bla reporter (cAMP response element driving beta-lactamase), forskolin EC10, beta-lactamase ratio; Potency, µM (titrated, usually from 38.2 µM), inactives show at the top dose activity change, negative = inhibition, actives largely listed as activators; 2.5% of 71,000 active; AID 662, 2007; active means well fitted activation curve with a large enough effect in the signal ratio, with a control signal flat, not every such curve was filed as active; inconclusive means small, poorly fitted or top-dose-only effect, or effect the other way, or a change in a side signal; the % refers to the signal ratio; further: potency means the concentration at half of the fitted maximal effect; % of control where 0% means no effect
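CRE-bla CHO reporter cells treated with compound titration plus EC10 NKH 477 (water-soluble forskolin), incubated 3 h at 37 °C; CCF4 loading 2 h at room temperature, 460/530 nm emission ratio read, AC50 values derived for positive or negative modulators.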
4MU fluor: qHTS Assay for Spectroscopic Profiling in 4-MU Spectral Region; compound autofluorescence, 340/450 nm, 4-MU equivalents; hits give high values; max dye-equivalent concentration, M; 11% of 59,000 active; in the data active means max dye-equivalent concentration above about 10 nM; inconclusive means mostly about 1.1 nM to 9.6 nM
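Compounds in 100 mM Tris, pH 8.0, incubated 15 min at room temperature, then fluorescence read at 340 nm excitation/450 nm emission. Signal converted to 4-MU dye-equivalent concentration using an on-plate six-point 4-MU standard curve.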
HSD17B inh: qHTS Assay for Inhibitors of HSD17B4, hydroxysteroid (17-beta) dehydrogenase 4; 3-hydroxyacyl-CoA dehydrogenase type-2 (Homo sapiens), Q99714; recombinant HSD17B10, NADH fluorescence kinetic; Potency, µM (highest dose often 57.1 µM), for the others: at the highest dose activity change, negative = inhibition, most hits filed as inhibitors; 7.6% of 75,000 active;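 further: the protocol describes HADH2 (HSD17B10) and not the HSD17B4 of the title; potency means the concentration at half of the fitted maximal effect; on the % scale 0 is the no-effect control and ±100 the full control effect; nearly all actives have a fitted effect of over 70% in size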
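20 nM HADH2, pH 9.0 Tris/Tween; cpd preinc 15 min RT; start w/ 1 mM NAD+ + 90 uM b-hydroxybutyryl-CoA; kinetic fluor ex360/em450 q30s x 4 min; delta last-first.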
An asterisk follows results filed as active; i = inactive; ? = inconclusive; nt = no result shown; [ ] = another dose, or the depositor's remark. This is a sample that favours compounds with a hit; in the whole collection about 14% have one here. Unless noted, the call rests on the fitted dose curve; in most records, active means well fitted curve in the direction sought with a large enough effect; inconclusive means small, poorly fitted or top-dose-only effect, or another doubt; inactive means no such curve, though single readings can be large; an effect the other way counts as inactive or inconclusive.

SMILES	AID923	A350 autofl	HADH2 inhib	CRE-bla Fsk	4MU fluor	HSD17B inh
CCc1cc2c(cc(C(=O)O)n2C)s1	1.8%	i	7.0%	?	i	?
Cc1cc(NC(=O)CSc2nc3c([nH]c4ccccc43)c(=O)n2-c2cccc(C(F)(F)F)c2)no1	0.0%	1.2e-08M*	-14.3%	2µM*	1.23e-08M*	?
COc1cc(O)c2c(O)c3c(c4c2c1[C@@]1(C4)C(C)=CCCC1(C)C)[C@H](O)[C@@]1(O)CC(=O)C(C(N)=O)=C(O)[C@]1(O)C3=O	5.5%[11.5 µM]	i	3.16µM*	?	i	?
COCCN1Cc2cccc(C(=O)Nc3cccc(OC)c3)c2C1=O	0.6%	i	3.2%	?	i	11.4%
CC1(C)Cc2c(sc3c2c(=N)n(Cc2ccco2)c(=O)n3Cc2ccc(Cl)cc2)CO1	1.0%	i	4.7%	0.2µM*	i	-13.4%
Cc1ccc(S(=O)(=O)N2CCC(C(=O)O)(c3ccccc3)CC2)cc1	-3.9%[11.5 µM]	i	-0.5%[11.4 µM]	-2.8%[7.6 µM]	i	9.4%[11.4 µM]
CCOn1c(=O)c(-c2cc3ccccc3o2)[n+]([O-])c2ccccc21	12.4%	1.94e-08M*	-7.6%	2.9%	2.1e-08M*	-1.6%
O=C1c2ccccc2C(=O)c2c(NC3CCCCC3)ccc(Nc3ccc(S(=O)(=O)O)cc3)c21	1.4%[11.5 µM]	i	3.16µM*	-1.9%[7.6 µM]	i	3.16µM*
O=C(CSc1nccn1-c1ccccc1)NCc1ccc2c(c1)OCO2	-1.2%	i	0.9%	0.8%	i	2.5%
CCC(OC(=O)CCc1nc2ccccc2[nH]c1=O)C(=O)c1ccccc1 (stereo unspecified)	-2.7%	3.21e-08M*	10.0%	12.6%	3.19e-08M*	?
COC(=O)c1ccc(CSc2nc3c(cnn3-c3ccc(Cl)cc3)c(=O)[nH]2)o1	0.9%	i	-27.7%	?	i	-5.7%
O=C(CSc1nc(-c2ccco2)cc(C(F)(F)F)n1)Nc1cccnc1	-0.9%	i	10.6%	?	i	-13.9%
Clc1cccc(N2CCN(CCNc3nc4ccccc4n4cnnc34)CC2)c1	1.8%	i	-10.1%	3.8%	i	-1.2%
N#C/C(=C\c1ccco1)Sc1nc2ccccc2s1	0.0%	i	-10.4%	-9.9%	i	-8.2%
Cc1ccc(-c2nn(CCC(=O)NCC3CCCO3)c(=O)c3ccccc23)cc1 (stereo unspecified)	nt	i	nt	nt	i	nt
Cc1ccc(S(=O)(=O)Nc2nc3ccccc3nc2NCc2ccco2)cc1C	9.3%	1.4e-07M*	?	?	1.08e-07M*	31.6µM*
Cc1cc(Nc2ccc(C(C)C)cc2)n2ncnc2n1	-1.5%	nt	-3.1%	?	nt	-1.7%
COc1ccc(-c2cn3cc(Cl)ccc3n2)cc1OC	-1.1%	6.95e-08M*	?	?	7.27e-08M*	25.1µM*
CC(C)Oc1ccc(CC2CC(=O)NC2=O)cc1 (stereo unspecified)	0.4%	i	6.0%	2.1%	i	5.9%
C[C@@H](N)C(=O)O	1.3%	nt	-2.3%	-17.8%	nt	-6.4%
Cn1c(C(=O)NCCN2CCN(Cc3ccccc3)CC2)cc2c(=O)n(C)c3ccccc3c21	4.1%	nt	9.5%	7.4%	nt	-18.1%
CCN(CC)CCCN(Cc1cc2cc3c(cc2[nH]c1=O)OCCO3)C(=O)Nc1ccccc1	-3.0%	1.96e-07M*	31.6µM*	?	2.26e-07M*	25.1µM*
CN1C2C=C3C(C#N)=C(N)C(C#N)(C#N)[C@@H](c4ccc(Cl)cc4)[C@@H]3C1CC2 (stereo partly specified)	nt	1.11e-07M*	nt	nt	9.21e-08M*	nt
O=C(Nc1ccc(Cl)cc1C(=O)Nc1ccncc1)c1ccco1	-0.8%	?	14.7%	?	?	?
Cc1cc(C2C(C#N)=C(N)SC(N)=C2C#N)c(C)s1	4.6%	i	?	?	i	-23.0%
SMILES	AID923	A350 autofl	HADH2 inhib	CRE-bla Fsk	4MU fluor	HSD17B inh
CCc1nc(N2CCCC(C)C2)c2oc3ccccc3c2n1 (stereo unspecified)	1.2%	i	?	10µM*	i	-21.7%
Cc1ccc(Cn2nnc3c(=O)[nH]c(C4CCN(C(=O)c5cccs5)CC4)nc32)cc1	-2.5%	i	-2.8%	?	i	-2.7%
Cc1ccc(NC(=O)N(Cc2ccc3c(c2)OCO3)Cc2cc3cc4c(cc3[nH]c2=O)OCCO4)cc1	1.2%	3.73e-08M*	3.7%	?	4.04e-08M*	-15.0%
O=S(=O)(c1ccccc1)N1CCC(N2CCN(c3ccccc3)CC2)CC1	nt	i	nt	nt	i	nt
CC1=CC=CC2=NC(=O)CC(C)(C(=O)N(CC(=O)NC(C)C)C3CCCC3)N12 (stereo unspecified)	-0.1%	9.69e-07M*	31.6µM*	-0.9%	1.04e-06M*	25.1µM*
Cn1c(C(=O)NCCCN2CCOCC2)cc2c(=O)n(C)c3ccccc3c21	-1.3%	nt	?	?	nt	7.94µM*
CC(C)(C)NC(=O)CN(C(=O)C1(C)CC(=O)N=C2C=CC=CN21)C1CCCC1 (stereo unspecified)	-0.2%	3.8e-07M*	?	-4.9%	4.36e-07M*	31.6µM*
Cc1ccc(C(=O)CSc2nnc(-c3cccnc3)n2N)cc1	0.9%	i	-10.1%	?	i	-6.7%
Cc1cc(C(=O)OCC(=O)Nc2ccc(F)cc2)c(C)o1	1.8%	i	-0.8%	-5.9%	i	4.1%
COc1ccc(Cc2nnc(SCC(=O)N3CCN(c4ccccc4)CC3)o2)cc1	-0.5%	i	-22.1%	0.9%	i	5.1%
Cc1cc(=O)oc2c1c(C)nn2-c1ccc(C(=O)OC(C)C)cc1	3.4%	nt	-3.4%	3.0%	nt	3.6%
Cc1nnc2ccc(N3CCC4(CC3)OCCO4)nn12	0.7%	i	-0.5%	0.0%	i	-2.4%
Cc1ccc(CN2CCN(C(=O)C3CCCO3)CC2)cc1 (stereo unspecified)	-0.4%	i	-2.0%	1.6%	i	10.9%
C=C(C)CSc1nc2nc(C)cc(C)n2n1	1.5%	i	-23.6%	18.6%	i	-13.0%
Cc1nnc(NC(=O)c2ccccc2Br)s1	-1.1%	i	-5.2%	2.1%	i	-4.5%
CCOC(=O)c1c(Nc2nc(C)c(C(=O)NC)s2)sc(C)c1C	4.4%	4.71e-08M*	?	2.51µM*	4.06e-08M*	20µM*
COc1ccc2[nH]c(=O)c(CN(CCCN3CCOCC3)C(=O)NCc3ccccc3)cc2c1	2.0%	1.65e-07M*	-12.4%	0.3%	2.15e-07M*	31.6µM*
CCOC(=O)c1ccc(COC(=O)c2cc3ccccc3oc2=O)o1	-1.2%	2.17e-08M*	-22.9%	-5.3%	1.79e-08M*	25.1µM*
